Laboratory results: ChEMBL document CHEMBL1157539, “Thousands of chemical starting points for antimalarial lead identification” (Nature, 2010)

What was measured:
Type in all cases: functional
Plasmodium falciparum [1] = test: GSK_TCMDC: Inhibition of Plasmodium falciparum 3D7 in whole red blood cells, using parasite LDH activity as an index of growth. Test compounds present at 2uM
Plasmodium falciparum [2] = test: GSK_TCMDC: Inhibition of Plasmodium falciparum Dd2 in whole red blood cells, using parasite LDH activity as an index of growth. Test compounds present at 2uM
HepG2 = test: GSK_TCMDC: Percent inhibition of human HepG2 cell line. Test compounds present at 10uM.

| SMILES | Inhibition (Plasmodium falciparum [1]) [%] | Inhibition (Plasmodium falciparum [2]) [%] | Inhibition (HepG2) [%] |
| --- | --- | --- | --- |
| O=C(Nc1ccc(Oc2ccccc2)cc1)N1CCC(CCN2CCC(c3c[nH]c4ccccc34)CC2)CC1 | 100 | 36 | 42 |
| Cc1ccccc1N1CCN(c2ccc(C(=O)Nc3ccccc3)cc2)CC1 | 89 | 91 | 22 |
| CCCCCCCN1CC[C@@H](CCCc2ccnc3ccc(OCC4CCCNC4)cc23)[C@@H](CC)C1.Cl (some centres undefined) | 98 | 100 | 99 |
| CNS(=O)(=O)Cc1ccc(Nc2nccc(Nc3cccc4c3cnn4C(=O)Nc3ccccc3)n2)cc1 | 89 | 5 | 45 |
| CCc1cc(OC)ccc1C1CCN(CCCCNC(=O)c2ccc(NC(=O)c3ccc(Cl)cc3)cc2)CC1.Cl | 95 | 61 | 23 |
| CN(C(=O)/C=C/c1cc(C(F)(F)F)ccc1F)C1CCN(CCCCCNC(=O)/C=C/c2ccc(Cl)c(Cl)c2)CC1 | 100 | 68 | 71 |
| N#Cc1ccc(CN2CCC(Oc3ccc(NC(=O)c4cccs4)cc3)C2)cc1.O=C(O)C(F)(F)F (centres undefined) | 82 | 65 | 5 |
| Cc1cc(Nc2ccc(Cl)cc2)n2nc(C(F)(F)F)nc2n1 | 97 | 95 | 5 |
| COc1cccc(NC(=O)Nc2ccc(Nc3nc(C)cc(N(C)C)n3)cc2)c1 | 100 | 100 | 14 |
| CCCCn1c(Sc2ccc(C#N)c([N+](=O)[O-])c2)nnc1-c1ccc(OC)cc1 | 93 | 61 | 12 |
| COc1ccc(C(=O)C2CC2CN(C)CC(O)c2cc(C)c(OC)cc2C)cc1.O=C(O)C(F)(F)F (centres undefined) | 90 | 77 | 8 |
| C=CCc1cc(Cc2cnc(N)nc2N)c2ccc(C)nc2c1OC | 96 | 0 | 11 |
| COc1cccc(C=Cc2nc(=O)c3ccccc3o2)c1OC | 97 | 97 | 0 |
| Cl.N=c1n(Cc2ccccc2)c2ccccc2n1CC(O)c1ccc(Cl)cc1 (centres undefined) | 96 | 75 | 26 |
| Cc1cccc(C)c1/N=C1\NC(=S)N(c2cccc(Cl)c2)C12CCC(C(C)(C)C)CC2 (centres undefined) | 87 | 53 | 4 |
| COc1cc(F)c2ncc(Cl)c(C(O)CN3CCC(NC(=O)c4ccc5c(n4)NC(=O)CO5)CC3)c2c1.Cl (centres undefined) | 100 | 100 | 22 |
| CC(=O)Nc1ccc(C(=O)Nc2cccc(-c3csc(-c4nc5ccccc5[nH]4)c3)c2)cn1 | 100 | 97 | 6 |
| O=C(NC1CCN(CCC[C@]2(c3ccc(Cl)c(Cl)c3)CCCN(C(=O)c3ccccc3)C2)CC1)c1ccc(Cl)cc1 | 95 | 4 | 56 |
| Cc1nnsc1C(=O)Nc1cccc(-c2cccc(-c3nc4cc(C(F)(F)F)ccc4[nH]3)c2)c1 | 100 | 100 | 70 |
| Fc1cccc(COc2ccc(-n3ccc4c(NCCCn5ccnc5)ncnc43)cc2Cl)n1 | 87 | 29 | 14 |
| CN(C)CCOc1cc(NC(=O)Nc2ccc3c(c2)CCCC3=O)ccc1I | 94 | 31 | 29 |

| SMILES | Inhibition (Plasmodium falciparum [1]) [%] | Inhibition (Plasmodium falciparum [2]) [%] | Inhibition (HepG2) [%] |
| --- | --- | --- | --- |
| COc1ccc(-c2ccc(CN(C)C3CCC(NC(=O)c4cc5ccccc5[nH]4)CC3)cc2)cn1 (centres undefined) | 88 | 2 | 31 |
| Br.CC1(C)NC(N)=NC(=N)N1OCCc1ccc(N)cc1 | 93 | 95 | 65 |
| CC(=O)c1ccccc1C(=O)N1CCOc2ccc(C(O)C(c3ccccc3)c3ccccc3)cc2C1 (centres undefined) | 96 | 98 | 10 |
| CN(C)CCNCc1ccc(-c2ccc(-c3nc4ccccc4[nH]3)s2)cc1.O=C(O)C(F)(F)F | 100 | 100 | 0 |
| CC(C)C(C(=O)Nc1ccc2c(c1)OCO2)c1ccc(Cl)cc1 (centres undefined) | 98 | 89 | 25 |
| CC(C)CCNC(=O)C1Cc2c([nH]c3cc(Br)ccc23)C2(CCN(CCc3ccccc3)CC2)N1 (centres undefined) | 97 | 48 | 14 |
| N#Cc1ccc2[nH]c(-c3ccccc3)nc2c1 | 95 | 1 | 7 |
| Br.CC1(C)NC(N)=NC(=N)N1OCCCc1cccc(C(F)(F)F)c1 | 95 | 95 | 62 |
| O=C(NCCCCN1CC=C(c2ccc3c(c2OCC2CC2)CCCC3)CC1)c1ccc(-c2ccc(C(F)(F)F)cc2)cc1 | 93 | 60 | 25 |
| COc1cc(N(C)Cc2cnc3nc(N)nc(N)c3n2)cc(OC)c1OC | 95 | 2 | 32 |
| CCCCCCCNC(=O)NCC1CCCN(CCCCCNC(=O)/C=C/c2ccc(Cl)c(Cl)c2)C1 (centres undefined) | 86 | 7 | 98 |
| Nc1ccc2[nH]cc(C3CCN(CC4CCC(NC(=O)/C=C/c5ccccc5Cl)CC4)CC3)c2n1 (centres undefined) | 100 | 45 | 7 |
| CS(=O)(=O)c1ccccc1CNC(=O)c1cccc(-c2ccc(-c3nc4cc(C(F)(F)F)ccc4[nH]3)cc2)c1 | 95 | 7 | 86 |
| Nc1cccc(CNCc2cccc(-c3cccc(-c4nc5ccccc5[nH]4)c3)c2)c1.O=C(O)C(F)(F)F | 100 | 84 | 1 |
| COc1ccc(-c2nc(NCc3ccccc3)c3cc(OC)c(OC)cc3n2)cc1 | 100 | 100 | 15 |
| Cl.Nc1c2c(nc3ccc(NC(=O)CCCCCc4ccccc4)cc13)CCCC2 | 100 | 36 | 32 |
| Cc1cc(O)c(-c2ccc(Oc3ccc(F)cc3)cc2)c(C)n1 | 85 | 59 | 0 |
| CCN(CC)C(=O)c1cnc(-c2ccccc2)nc1Oc1cccc(Cl)c1 | 92 | 40 | 0 |
| Cc1cc(N[C@@H](CC(C)C)C(=O)Nc2ccccc2)nc(NCc2ccccc2C)n1.O=C(O)C(F)(F)F | 100 | 81 | 21 |
| COc1ccc2[nH]ccc(=NN=Cc3cccc(Cl)c3)c2c1 | 100 | 99 | 1 |
| Cc1cc(C)cc(-n2c(C)cc(/C=C3\SC(=Nc4ccc(Cl)cc4)NC3=O)c2C)c1 | 97 | 97 | 12 |

| SMILES | Inhibition (Plasmodium falciparum [1]) [%] | Inhibition (Plasmodium falciparum [2]) [%] | Inhibition (HepG2) [%] |
| --- | --- | --- | --- |
| C[C@H](CNc1ccnc(Nc2ccc3[nH]c(=O)[nH]c3c2)n1)c1ccccc1 | 99 | 2 | 50 |
| Cl.NC1CCN(CCc2ccc(NS(=O)(=O)c3cccc4ccccc34)cc2)CC1 | 94 | 4 | 21 |
| COc1ccc(CNC(=O)c2cnc3c(O)cccc3c2Nc2cccc(NC(=O)c3ccc(-c4ccccc4)cc3)c2)cc1.O=C(O)C(F)(F)F | 90 | 83 | 42 |
| COc1ccc(CCNc2nc(SCc3ccccc3Cl)nc3ccccc23)cc1OC | 94 | 2 | 27 |
| Cc1cccc(NC(=O)NC2CCN(CCCCCNC(=O)/C=C/c3ccc(Cl)c(Cl)c3)CC2)c1 | 100 | 21 | 34 |
| N=C(N)NN=Cc1ccccc1OCc1ccccc1Cl | 100 | 30 | 14 |
| COc1ccc2ncc(F)c(CCN3CCC(NCc4cc(Br)c5c(c4)OCCO5)CC3)c2n1.Cl | 100 | 94 | 26 |
| CNC(=O)C1Cc2c([nH]c3cc(Cl)ccc23)C2(CCN(CCc3ccccc3)CC2)N1 (centres undefined) | 91 | 3 | 14 |
| CC[C@H](C)CNC(=O)c1cncc(-c2cccc(CN3CCC(N4CCCC4)CC3)c2)c1.O=C(O)C(F)(F)F | 97 | 5 | 0 |
| Cc1cc(Cl)ccc1OC(C)C(=O)N1CCc2ccccc21 (centres undefined) | 94 | 78 | 8 |
| CC1=C(C(=O)OCCOCc2ccccc2)C(c2ccccc2C(F)(F)F)C(C(=O)OCCOCc2ccccc2)=C(C)N1 | 89 | 87 | 0 |
| Cc1noc(C)c1-c1ccc(C(=C2CCCCCCC2)c2ccc(O)cc2)cc1 | 83 | 48 | 0 |
| Cc1ccnc2nc(C(=O)Nc3cc(C(F)(F)F)ccc3N3CCCCC3)nn12 | 96 | 94 | 7 |
| CCC(CC)N1C(=O)C(c2ccccc2)(c2ccccc2)N=C1N.O=CO | 96 | 61 | 14 |
| O=C(Nc1cccc(-c2cccc(-c3nc4cc(F)ccc4[nH]3)c2)c1)c1c[nH]cn1 | 100 | 87 | 13 |
| O=C(Nc1ccc2c(c1)OCO2)c1cc(-c2cccnc2)nc2ccc(Cl)cc12 | 89 | 41 | 9 |
| Cc1c(CNCCCNc2cc(=O)c3ccccc3[nH]2)sc(C(F)=C(F)F)c1Br.Cl | 94 | 18 | 7 |
| Cc1cc(Cc2ccc(S(=O)(=O)c3cc4c(cc3O)CCN(C)CC4)cc2)ccc1Cl.Cl | 96 | 12 | 7 |
| CN(c1ccccc1C(=O)Nc1cc(Cl)ccc1Oc1ccccc1)S(=O)(=O)c1ccccc1 | 99 | 42 | 47 |
| O=C(O)C(F)(F)F.c1cc(CNCCN2CCNCC2)cc(-c2cccc(-c3nc4ccccc4[nH]3)c2)c1 | 89 | 1 | 11 |
| O=C(CCc1c[nH]cn1)Nc1cccc(-c2cccc(-c3nc4ccccc4[nH]3)c2)c1 | 100 | 25 | 8 |
